From PubChem BioAssay (Tox21)
Records with an inconclusive call do not appear. Active and inactive are the calls of the source. Unless noted, calls follow the shape of the dose curve; as a rule, active = well fitted curve in the direction sought with a large enough effect in the repeat runs; inconclusive = weak or mixed curves; inactive = no such curve, though single readings can be large; an effect the other way counts as inactive or inconclusive.

system: not listed separately; experiment: qHTS assay to identify small molecule antagonists of the androgen receptor (AR) signaling pathway - cell viability counter screen (AID 743033; also: nearly all actives have a fitted effect of over 45% in size); conditions: AR-bla HEK293 viability, CellTiter-Glo luminescence, 16 h; series mostly up to 58.5 µM; activity change, negative = cytotoxicity: at the top concentration
% is scaled to controls: 0 for no effect and ±100 for the full control effect.

SMILES	activity change, negative = cytotoxicity
CC(COc1ccccc1)NC(C)C(O)c1ccc(O)cc1 (configuration not stated)	-12.1% [at 27 µM] (inactive)
CC1=C(C)C(=O)C(C(CCCCCC(=O)O)c2ccccc2)=C(C)C1=O (configuration not stated)	-15.3% (inactive)
C[Si](C)(C)O[Si](C)(C)O[Si](C)(C)C	5.7% (inactive)
O=C(O)CNc1ccccc1	4.39% (inactive)
CCCCCCCCCCCC(=O)OCC	0.455% (inactive)
Clc1nc2ccccc2nc1Cl	1.9% [at 78.9 µM] (inactive)
O=[N+]([O-])c1ccc(Cl)cc1Cl	3.45% (inactive)
CC(C(=O)O)c1ccc(/C=C2\CCCCC2=O)cc1 (configuration not stated)	-4.39% (inactive)
CCCC1CCCC(=O)O1 (configuration not stated)	-1.13% (inactive)
COc1ccc(/C=C/c2cc(OC)cc(=O)o2)cc1	-11.7% (inactive)
O=C(O)c1cc(C(=O)O)cc([N+](=O)[O-])c1	5.23% (inactive)
O=C(NC1CCN(CCc2c[nH]c3ccccc23)CC1)c1ccccc1	-8.47% (inactive)
CC(=O)c1ccc(Cl)c(Cl)c1Cl	-2.34% (inactive)
COc1ccc(/C=C/S(=O)(=O)NC(=O)c2ccc(C)cc2Cl)cc1	-22.1% (inactive)
OCCc1ccncc1	-1.1% (inactive)
C=CC(=O)OCCCCCCCCCC	2.34% (inactive)
CC(CCl)OC(C)CCl (configuration not stated)	-2.65% (inactive)
CC(C)(C)c1ccc(CCC=O)cc1	-11.5% (inactive)
Nc1cccc2c(=O)[nH][nH]c(=O)c12	2.89% [at 78.9 µM] (inactive)
C/C(=C\C(C)CC(C)CC(C)C)C1CC(=O)OC1=O (configuration not stated)	-1.45% (inactive)
CCCCCCCCCCCCCCCCN	1.71% (inactive)
O=C(O)c1ccc2cc(O)ccc2c1	1.38% (inactive)
O=C1OC(=O)C2CC=CCC12 (configuration not stated)	-3.3% [at 78.9 µM] (inactive)
C[C@H]1C[C@H]2[C@@H]3CCC4=CC(=O)C=C[C@]4(C)[C@@]3(F)[C@@H](O)C[C@]2(C)[C@@]1(O)C(=O)COP(=O)(O)O	-3.16% (inactive)
CC(=O)Nc1cccc(N)c1	-8.25% [at 78.9 µM] (inactive)
COc1ccc(CN(CCN(C)C)c2ncccn2)cc1	15.7% (inactive)
Nc1ccc(C(=O)Oc2ccccc2)c(O)c1	15.2% (inactive)
CCCCCC1CCC(=O)O1 (configuration not stated)	4.92% (inactive)

target: Androgen receptor (Homo sapiens) (UniProt P10275); experiment: qHTS assay to identify small molecule agonists of the androgen receptor (AR) signaling pathway (AID 743036; active = well fitted activation curve with a large enough effect in the signal ratio in the repeat runs, with a control signal flat, not every such curve was filed as active; the % refers to the signal ratio); conditions: HEK293 AR-UAS-bla GripTite, beta-lactamase FRET ratio, 16 h; series mostly up to 62.4 µM; activation: at the top concentration
Procedure, shortened: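 Activation was read as beta-lactamase FRET signal from LiveBLAzer B/G substrate, added for 2 h at room temperature. Before that, GeneBLAzer AR-UAS-bla GripTite (HEK293) cells had 16 h compound exposure at 37C.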

Chain of Androgen receptor (Homo sapiens) (P10275 whole entry, looked up): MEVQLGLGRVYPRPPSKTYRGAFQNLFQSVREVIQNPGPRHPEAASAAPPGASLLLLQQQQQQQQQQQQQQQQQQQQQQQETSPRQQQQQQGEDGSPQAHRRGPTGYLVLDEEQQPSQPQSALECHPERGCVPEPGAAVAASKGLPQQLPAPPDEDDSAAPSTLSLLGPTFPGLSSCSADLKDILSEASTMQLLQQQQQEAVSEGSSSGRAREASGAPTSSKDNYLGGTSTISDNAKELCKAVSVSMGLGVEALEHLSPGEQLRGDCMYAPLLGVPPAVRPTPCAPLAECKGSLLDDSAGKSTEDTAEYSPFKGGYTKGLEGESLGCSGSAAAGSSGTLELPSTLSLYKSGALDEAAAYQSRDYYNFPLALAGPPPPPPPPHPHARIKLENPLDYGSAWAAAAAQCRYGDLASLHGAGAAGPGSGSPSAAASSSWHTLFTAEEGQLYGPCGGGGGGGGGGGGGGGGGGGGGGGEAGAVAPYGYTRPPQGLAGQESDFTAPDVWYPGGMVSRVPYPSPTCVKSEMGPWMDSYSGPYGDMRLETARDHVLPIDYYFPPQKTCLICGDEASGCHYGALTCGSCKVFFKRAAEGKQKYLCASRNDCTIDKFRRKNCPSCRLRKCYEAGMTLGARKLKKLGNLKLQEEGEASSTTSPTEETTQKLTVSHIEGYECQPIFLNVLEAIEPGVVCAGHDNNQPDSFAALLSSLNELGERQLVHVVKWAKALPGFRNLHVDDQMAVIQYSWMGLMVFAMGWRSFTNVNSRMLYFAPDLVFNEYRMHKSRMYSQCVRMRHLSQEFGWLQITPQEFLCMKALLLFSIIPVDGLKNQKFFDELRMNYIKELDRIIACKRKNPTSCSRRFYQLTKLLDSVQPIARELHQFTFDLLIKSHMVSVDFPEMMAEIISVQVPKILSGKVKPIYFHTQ

SMILES	activation
OCCCO	-2.75% [at 79.1 µM] (inactive)
CCOc1ccc(NC(C)=O)cc1N	-6.25% [at 79.1 µM] (inactive)
CCC[Si](OC)(OC)OC	-9.62% (inactive)

target: Androgen receptor (Homo sapiens) (UniProt P10275); experiment: qHTS assay to identify small molecule agonists of the androgen receptor (AR) signaling pathway using the MDA cell line (AID 743040; also: nearly all actives have a fitted effect of over 20% in size); conditions: MDA-kb2 AR-luc cells, MMTV luciferase, 16 h, active compounds read high; series mostly up to 70.3 µM; activity change: at the top concentration
Procedure, shortened: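 After a 5 h incubation at 37C and 0% CO2, MDA-kb2 reporter cells were dosed with compounds in DMSO and kept 16 h under the same conditions. Luciferase activity was then read as luminescence with ONE-Glo.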

SMILES	activity change
OCCCO	-1.29% [at 95 µM] (inactive)
Cc1ccc2c(Cl)cc(Cl)c(O)c2n1	-9.23% (inactive)
CCOc1ccc(NC(C)=O)cc1N	2.16% [at 95 µM] (inactive)
CCC[Si](OC)(OC)OC	1.51% (inactive)
CC(=O)Oc1cccc2c1C(=O)c1c(OC(C)=O)cc(C(=O)O)cc1C2=O	2.76% (inactive)

system: not listed separately; experiment: qHTS assay to identify small molecule antagonists of the androgen receptor (AR) signaling pathway using the MDA cell line - cell viability counter screen (AID 743041; also: nearly all actives have a fitted effect of over 45% in size; also: potency is read from the fitted curve at half-maximal effect); conditions: MDA-kb2 viability, CellTiter-Fluor, 16 h, cells co-treated with R1881 androgen agonist; series mostly up to 70.3 µM; viability change, negative = cytotoxic: at the top concentration
Procedure, shortened: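 R1881-driven MDA-kb2 AR-luc cells, 3,000/well, were dosed with library compounds for 16 h; cell health came from CellTiter-Fluor fluorescence in the reporter wells.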

SMILES	viability change, negative = cytotoxic	Potency
CC(COc1ccccc1)NC(C)C(O)c1ccc(O)cc1 (configuration not stated)	6.12% [at 32.5 µM] (inactive)	
CC1=C(C)C(=O)C(C(CCCCCC(=O)O)c2ccccc2)=C(C)C1=O (configuration not stated)	3.05% (inactive)	
C[Si](C)(C)O[Si](C)(C)O[Si](C)(C)C	5.26% (inactive)	
O=C(O)CNc1ccccc1	-0.151% (inactive)	
CCCCCCCCCCCC(=O)OCC	6.96% (inactive)	
Clc1nc2ccccc2nc1Cl	1.2% [at 95 µM] (inactive)	
O=[N+]([O-])c1ccc(Cl)cc1Cl	0.321% (inactive)	
CC(C(=O)O)c1ccc(/C=C2\CCCCC2=O)cc1 (configuration not stated)	21.8% (inactive)	
CCCC1CCCC(=O)O1 (configuration not stated)	-1.08% (inactive)	
CC(O)C(C)O (configuration not stated)	5.13% [at 95 µM] (inactive)	
COc1ccc(/C=C/c2cc(OC)cc(=O)o2)cc1	-7.71% (inactive)	
O=C(O)c1cc(C(=O)O)cc([N+](=O)[O-])c1	8.88% (inactive)	
O=C(NC1CCN(CCc2c[nH]c3ccccc23)CC1)c1ccccc1	-0.147% (inactive)	
CC(=O)c1ccc(Cl)c(Cl)c1Cl	5.99% (inactive)	
OCCCO	4.83% [at 95 µM] (inactive)	
Cc1ccc2c(Cl)cc(Cl)c(O)c2n1		9.44 µM (active)
COc1ccc(/C=C/S(=O)(=O)NC(=O)c2ccc(C)cc2Cl)cc1	-2.35% (inactive)	
OCCc1ccncc1	1.51% (inactive)	

SMILES	viability change, negative = cytotoxic	Potency
CCOc1ccc(NC(C)=O)cc1N	-12.2% [at 95 µM] (inactive)	
C=CC(=O)OCCCCCCCCCC	5.64% (inactive)	
CC(CCl)OC(C)CCl (configuration not stated)	7.47% (inactive)	
Nc1ccc(-c2ccc(F)cc2)cc1	16.2% (inactive)	
CC(C)(C)c1ccc(CCC=O)cc1	-6.02% (inactive)	
CCC[Si](OC)(OC)OC	8.91% (inactive)	
Nc1cccc2c(=O)[nH][nH]c(=O)c12	1.77% [at 95 µM] (inactive)	
C/C(=C\C(C)CC(C)CC(C)C)C1CC(=O)OC1=O (configuration not stated)	-3.56% (inactive)	
CCCCCCCCCCCCCCCCN	9.44% (inactive)	
O=C(O)c1ccc2cc(O)ccc2c1	0.12% (inactive)	
Cc1ccccc1CCO	3.8% (inactive)	
O=C1OC(=O)C2CC=CCC12 (configuration not stated)	3% [at 95 µM] (inactive)	
C[C@H]1C[C@H]2[C@@H]3CCC4=CC(=O)C=C[C@]4(C)[C@@]3(F)[C@@H](O)C[C@]2(C)[C@@]1(O)C(=O)COP(=O)(O)O	-3.18% (inactive)	
CC(=O)Nc1cccc(N)c1	-2.89% [at 95 µM] (inactive)	
COc1ccc(CN(CCN(C)C)c2ncccn2)cc1	29.2% (inactive)	
Nc1ccc(C(=O)Oc2ccccc2)c(O)c1	3.4% (inactive)	
FC1(F)C(F)(F)C(F)(F)C2(F)C(F)(C1(F)F)C(F)(F)C(F)(F)C1(F)C(F)(F)C(F)(F)C(F)(F)C(F)(F)C12F (configuration not stated)	4.28% (inactive)	
CCCCCC1CCC(=O)O1 (configuration not stated)	1.54% (inactive)	

target: Androgen receptor (Homo sapiens) (UniProt P10275); experiment: qHTS assay to identify small molecule antagonists of the androgen receptor (AR) signaling pathway using the MDA cell line (AID 743042; also: nearly all actives have a fitted effect of over 55% in size; also: potency is read from the fitted curve at half-maximal effect); conditions: MDA-kb2 AR-luc, MMTV luciferase, R1881 antagonist, 16 h; series mostly up to 70.3 µM; activity change, negative = inhibition: at the top concentration
Procedure, shortened: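 Antagonist mode: compounds plus R1881 agonist added to MDA-kb2 AR-luc cells, incubated 16 h at 37C. Luciferase reporter luminescence quantified, with multiplexed CellTiter-Fluor readout for cell viability.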

SMILES	activity change, negative = inhibition	Potency
OCCCO	15.9% [at 95 µM] (inactive)	
Cc1ccc2c(Cl)cc(Cl)c(O)c2n1		2.66 µM (active)
CCOc1ccc(NC(C)=O)cc1N	0.636% [at 95 µM] (inactive)	
CCC[Si](OC)(OC)OC	2.03% (inactive)	
CC(=O)Oc1cccc2c1C(=O)c1c(OC(C)=O)cc(C(=O)O)cc1C2=O	-29.3% (inactive)	
